Source: a collection of fitness landscapes (doi:10.1016/j.celrep.2020.107928)
The full ranking holds about 81,000 sequences; the median of “one-hybrid fitness for binding NBS DNA” is about -0.1, and the highest 2% start at about 0.36. The entries come from a sample that favours the highest values as a whole.

B1: Caulobacter ParB omega fusion; a variant is named by its letters at X, in order, B8GW30 (parent)
chain: MESVVVGEPGMSEGRRGLGRGLSALLGEVDAAPAQAPGEQLGGSREAPIEILQRNPDQPRRTFREEDLEDLSNSIREKGVLQPILVRPSPDTAGEYQIVAGERAWRAAQRAGLKTVPIMVRELDDLAVLEIGIIENVQRADLNVLEEALSYKVLMEKFERTQENIAQTIGKSXSHVANXMRLLXLPDEVQSYLVSGELTAXHARAIAAAADPVALAKQIIEGGLSVRETEALARKAPNLSAGKSKGGRPPRVKDTDTQALESDLSSVLGLDVSIDHRGSTGTLTITYATLEQLDDLCNRLTRGI

Variants of: B1
Test: one-hybrid fitness for binding NBS DNA (the Noc-binding site; scaled: cognate 1, non-cognate 0); higher = stronger binding
Details: with NBS DNA site
How it was run: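 Pre- and post-selection plasmids were Illumina-sequenced, three replicate libraries were pooled, and any variant with under 10 reads was removed. The libraries were Caulobacter ParB with four specificity codons randomised, selected in E. coli USO through a HIS3 reporter whose site is 19 bp from the promoter. Cells grew 48 hours at 37°C on M9 without histidine, with 0.1 mM IPTG and 5 mM 3-AT. Fitness is the log change in variant-to-wild-type read ratio, rescaled against cognate and non-cognate.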

Row | Variant | one-hybrid fitness for binding NBS DNA
1 | NVIT | ≤ 0.2
2 | NCKE | ≤ 0.2
3 | GYMR | ≤ 0.2
4 | VACG | ≤ 0.2
5 | GAQH | ≤ 0.2
6 | LKVD | ≤ 0.2
7 | RKFK | ≤ 0.2
8 | RPFR | ≤ 0.2
9 | RKAN | ≤ 0.2
10 | RKFR | 0.443
11 | RFFR | ≤ 0.2
12 | RCFR | 0.376
13 | RKAH | 0.322
14 | RKAR | 0.597
15 | RKFQ | ≤ 0.2
16 | PSEM | ≤ 0.2
17 | VQGT | ≤ 0.2
18 | EMAT | ≤ 0.2
19 | MADF | ≤ 0.2
20 | PISS | ≤ 0.2
21 | CTLV | ≤ 0.2
22 | YGYV | ≤ 0.2
23 | RTKT | 0.724
24 | RTVD | ≤ 0.2

Row | Variant | one-hybrid fitness for binding NBS DNA
25 | RTKQ | 0.356
26 | RTVT | 0.393
27 | RTVK | ≤ 0.2
28 | RTKC | 0.31
29 | EDMY | ≤ 0.2
30 | WWLN | ≤ 0.2
31 | RCEN | ≤ 0.2
32 | DHID | ≤ 0.2
33 | PMHC | ≤ 0.2
34 | TEPL | ≤ 0.2
35 | PAKT | ≤ 0.2
36 | PFVA | ≤ 0.2
37 | GVMR | ≤ 0.2
38 | QQVP | ≤ 0.2
39 | QQKT | 0.811
40 | QQVT | 0.393
41 | QQKF | 0.356
42 | KQKT | 0.222
43 | QQVN | ≤ 0.2
44 | DFWV | ≤ 0.2
45 | PKQR | ≤ 0.2
46 | TNGR | ≤ 0.2
47 | DAAG | ≤ 0.2
48 | CWHR | ≤ 0.2

Row | Variant | one-hybrid fitness for binding NBS DNA
49 | QAGS | 0.342
50 | QTGQ | 0.27
51 | QAGT | 0.37
52 | QAGN | ≤ 0.2
53 | QLGH | ≤ 0.2
54 | QSGT | 0.385
55 | QLGT | 0.369
56 | QLGS | 0.322
57 | QSGD | ≤ 0.2
58 | QTGY | 0.312
59 | QTGT | 0.64
60 | QSGN | ≤ 0.2
61 | DRLC | ≤ 0.2
62 | AHIW | ≤ 0.2
63 | CMMG | ≤ 0.2
64 | SQTP | ≤ 0.2
65 | CRSF | ≤ 0.2
66 | KPEL | ≤ 0.2
67 | QHGS | 0.343
68 | QIGT | 0.331
69 | QCGT | 0.558
70 | QHGT | 0.385
71 | QPGT | ≤ 0.2
72 | QHGP | ≤ 0.2

Row | Variant | one-hybrid fitness for binding NBS DNA
73 | LTNG | ≤ 0.2
74 | SHCL | ≤ 0.2
75 | DTQK | ≤ 0.2
76 | GMQY | ≤ 0.2
77 | SYPN | ≤ 0.2
78 | QRIH | 0.335
79 | QRIS | 0.546
80 | QRPP | ≤ 0.2
81 | QRPS | 0.461
82 | QRPD | ≤ 0.2
83 | QRIN | ≤ 0.2
84 | TLDA | ≤ 0.2
85 | VTHW | ≤ 0.2
86 | PTMM | ≤ 0.2
87 | REHM | ≤ 0.2
88 | TEDC | ≤ 0.2
89 | MFLM | ≤ 0.2
90 | WPQL | ≤ 0.2
91 | QDTP | ≤ 0.2
92 | SAMV | ≤ 0.2
93 | RTPA | ≤ 0.2
94 | RKWA | 0.249
95 | RTVA | ≤ 0.2
96 | RPKA | ≤ 0.2

Row | Variant | one-hybrid fitness for binding NBS DNA
97 | RFKA | ≤ 0.2
98 | RRKA | 0.712
99 | RTKA | 0.479
100 | RKKA | 0.514
101 | RIKA | 0.327
102 | RCKA | 0.423
103 | RSKA | 0.343
104 | RKVA | ≤ 0.2
105 | VDGR | ≤ 0.2
106 | KWPI | ≤ 0.2
107 | RNIK | ≤ 0.2
108 | VKTS | ≤ 0.2
109 | LYFR | ≤ 0.2
110 | CLSP | ≤ 0.2
111 | QWKS | ≤ 0.2
112 | SAIE | ≤ 0.2
113 | RCVA | ≤ 0.2
114 | RSVA | ≤ 0.2
115 | RRVA | 0.571
116 | SFPF | ≤ 0.2
117 | CLCS | ≤ 0.2
118 | HDRG | ≤ 0.2
119 | PCMM | ≤ 0.2
120 | QMNP | ≤ 0.2

Row | Variant | one-hybrid fitness for binding NBS DNA
121 | QSNH | 0.273
122 | QMNS | 0.458
123 | QANS | 0.392
124 | QSNS | 0.421
125 | QSDS | ≤ 0.2
126 | QMDS | ≤ 0.2
127 | QADS | ≤ 0.2
128 | QHDS | ≤ 0.2
129 | QANP | ≤ 0.2
130 | QHNS | 0.419
131 | QHNN | ≤ 0.2
132 | KNIF | ≤ 0.2
133 | WQYS | ≤ 0.2
134 | YNRS | ≤ 0.2
135 | VAGY | ≤ 0.2
136 | ITFA | ≤ 0.2
137 | TSRF | ≤ 0.2
138 | KQID | ≤ 0.2
139 | QCNS | 0.534
140 | QPNS | ≤ 0.2
141 | QINS | 0.329
142 | QLNP | ≤ 0.2
143 | QLNS | 0.385
144 | QLDS | ≤ 0.2

Row | Variant | one-hybrid fitness for binding NBS DNA
145 | CAVL | ≤ 0.2
146 | QSVQ | 0.291
147 | QSKQ | 0.351
148 | QPKQ | ≤ 0.2
149 | QRKQ | 0.492
150 | QRVQ | 0.511
151 | QRPQ | ≤ 0.2
152 | QPVQ | 0.598
153 | QWKF | ≤ 0.2
154 | LTYT | ≤ 0.2
155 | THMS | ≤ 0.2
156 | QFPN | ≤ 0.2
157 | GTPY | ≤ 0.2
158 | EAGR | ≤ 0.2
159 | MHRT | ≤ 0.2
160 | RVTD | ≤ 0.2
161 | RVTN | ≤ 0.2
162 | RVTS | 0.392
163 | RVTR | 0.429
164 | RVTM | ≤ 0.2
165 | RVTY | ≤ 0.2
166 | RVTH | ≤ 0.2
167 | RVTT | 0.449
168 | RVTP | ≤ 0.2

Row | Variant | one-hybrid fitness for binding NBS DNA
169 | LTHY | ≤ 0.2
170 | RNVL | ≤ 0.2
171 | GFEG | ≤ 0.2
172 | DLLN | ≤ 0.2
173 | QAGR | 0.525
174 | QAHQ | ≤ 0.2
175 | QAHR | 0.541
176 | MARR | 0.414
177 | QAHD | ≤ 0.2
178 | MAYR | ≤ 0.2
179 | QAPR | 0.275
180 | QAYR | 0.464
181 | QAGH | ≤ 0.2
182 | QAIR | 0.308
183 | MARN | ≤ 0.2
184 | QAGD | ≤ 0.2
185 | PHID | ≤ 0.2
186 | SLRF | ≤ 0.2
187 | CMGR | ≤ 0.2
188 | NAWR | ≤ 0.2
189 | STPW | ≤ 0.2
190 | CRAL | ≤ 0.2
191 | FGKT | ≤ 0.2
192 | GADW | ≤ 0.2

Row | Variant | one-hybrid fitness for binding NBS DNA
193 | KKET | ≤ 0.2
194 | MDLY | ≤ 0.2
195 | QARR | 0.973
196 | QARP | 0.24
197 | QARD | 0.23
198 | AKDS | ≤ 0.2
199 | LERS | ≤ 0.2
200 | RRYQ | 0.207
201 | RKVQ | ≤ 0.2
202 | RRDQ | 0.241
203 | RFVQ | ≤ 0.2
204 | RSKQ | ≤ 0.2
205 | RRKQ | 0.436
206 | RCKQ | 0.254
207 | RSVQ | ≤ 0.2
208 | RRRQ | 0.401
209 | RRVQ | 0.428
210 | RCVQ | 0.215
211 | RPVQ | 0.397
212 | GWHC | ≤ 0.2
213 | VAYS | ≤ 0.2
214 | MTCD | ≤ 0.2
215 | DSMI | ≤ 0.2
216 | KMGG | ≤ 0.2

Row | Variant | one-hybrid fitness for binding NBS DNA
217 | CFTM | ≤ 0.2
218 | YTCL | ≤ 0.2
219 | NNIR | ≤ 0.2
220 | LTMG | ≤ 0.2
221 | YGMS | ≤ 0.2
222 | RDGN | ≤ 0.2
223 | AVNT | ≤ 0.2
224 | WVRG | ≤ 0.2
225 | LRPM | ≤ 0.2
226 | KTIT | ≤ 0.2
227 | DVIS | ≤ 0.2
228 | LRVF | ≤ 0.2
229 | QTLF | ≤ 0.2
230 | QCKF | 0.387
231 | QPKF | ≤ 0.2
232 | QTVF | ≤ 0.2
233 | QRPF | ≤ 0.2
234 | QRVF | ≤ 0.2
235 | QSKF | 0.29
236 | QTKF | 0.43
237 | QRKF | 0.405
238 | ASVE | ≤ 0.2
239 | QMSV | ≤ 0.2
240 | QFMT | ≤ 0.2

Row | Variant | one-hybrid fitness for binding NBS DNA
241 | SSYL | ≤ 0.2
242 | ETES | ≤ 0.2
243 | RVIR | 0.242
244 | VVRC | ≤ 0.2
245 | HHPQ | ≤ 0.2
246 | VVGI | ≤ 0.2
247 | EYWD | ≤ 0.2
248 | RYYA | ≤ 0.2
249 | RMRA | 0.409
250 | RTRA | 0.446
251 | RPRA | ≤ 0.2
252 | RSRA | 0.317
253 | RTDA | ≤ 0.2
254 | RTYA | 0.268
255 | RMDA | ≤ 0.2
256 | RCRA | 0.422
257 | RYRA | 0.367
258 | RMYA | ≤ 0.2
259 | RYDA | ≤ 0.2
260 | GMVG | ≤ 0.2
261 | QAEN | ≤ 0.2
262 | LNQS | ≤ 0.2
263 | QLYL | ≤ 0.2
264 | PLQD | ≤ 0.2

Row | Variant | one-hybrid fitness for binding NBS DNA
265 | RKRA | 0.45
266 | RKDA | ≤ 0.2
267 | RKYA | 0.344
268 | LPLA | ≤ 0.2
269 | AQDR | ≤ 0.2
270 | LIAK | ≤ 0.2
271 | RQYC | ≤ 0.2
272 | RQKD | ≤ 0.2
273 | RQKS | 0.581
274 | RQKH | 0.376
275 | RQKN | 0.214
276 | RQKP | ≤ 0.2
277 | RQVH | ≤ 0.2
278 | RQVC | ≤ 0.2
279 | RQKC | 0.381
280 | PEWV | ≤ 0.2
281 | NNCS | ≤ 0.2
282 | ASVF | ≤ 0.2
283 | CPDH | ≤ 0.2
284 | EDYG | ≤ 0.2
285 | PTEW | ≤ 0.2
286 | LKYT | ≤ 0.2
287 | VKLR | ≤ 0.2
288 | WHHR | ≤ 0.2

Row | Variant | one-hybrid fitness for binding NBS DNA
289 | CGEV | ≤ 0.2
290 | PNVE | ≤ 0.2
291 | RKKV | 0.277
292 | WVQL | ≤ 0.2
293 | KCKT | 0.212
294 | KPVT | ≤ 0.2
295 | KPKT | ≤ 0.2
296 | KCVT | ≤ 0.2
297 | KRKT | 0.66
298 | KRVT | 0.547
299 | CLTC | ≤ 0.2
300 | AGTG | ≤ 0.2
301 | LNTG | ≤ 0.2
302 | GMVQ | ≤ 0.2
303 | PNQS | ≤ 0.2
304 | SNTG | ≤ 0.2
305 | AFGR | ≤ 0.2
306 | RKNW | ≤ 0.2
